Calls of active or inactive are those of the source. Unless noted, the rule behind the calls is not given here.
What was measured:
[1] = A549 cell viability effects, profiling panel, calcein-AM fluorescence, 48 h, basal (AID 1162); details: higher = more signal; note: test concentration not given here
[2] = adipocyte viability effects, profiling panel, cell-based, 3T3-L1 adipocytes, calcein-AM fluorescence, 48 h, basal (AID 1163); details: 3T3-L1 adipocytes viability, higher = more signal; note: test concentration not given here
[3] = HepG2 cell viability effects, profiling panel, calcein-AM fluorescence, 48 h, basal (AID 1164); details: higher = more signal; note: test concentration not given here
[4] = MM1S cell viability effects, profiling panel, calcein-AM fluorescence, 48 h, basal (AID 1165); details: higher = more signal;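 note: viability of MM1S multiple myeloma cells under basal unstimulated conditions; test concentration not given here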
[5] = basal RPMI8226 viability, no added stimulus, profiling panel, cell-based, calcein-AM fluorescence, 48 h, PK04 Diversity Set (AID 1166); details: RPMI8226 myeloma viability, higher = more signal;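 note: cells grown under basal conditions without added stimulus; test concentration not given here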
[6] = basal HepG2 mitochondrial membrane potential changes, profiling panel, cell-based, JC-1 fluorescence, 24 h, 100 nL compound (AID 1167); details: higher = more signal; note: test concentration not given here
[7] = basal 3T3-L1 adipocyte mitochondrial potential changes, profiling panel, cell-based, JC-1 fluorescence, 3T3-L1 adipocytes, 24 h, 100 nL compound (AID 1168); details: JC-1 mitochondrial fluorescence, higher = more signal, called active from +8 up or from −8 down; note: test concentration not given here
[8] = basal RPMI8226 mitochondrial membrane potential changes, profiling panel, cell-based, JC-1 fluorescence, 24 h, 100 nL compound (AID 1169); details: RPMI8226 myeloma, JC-1 mitochondrial potential fluorescence, higher = more signal; note: test concentration not given here
[9] = basal MM1S mitochondrial membrane potential changes, profiling panel, cell-based, JC-1 fluorescence, 24 h, 100 nL compound (AID 1170); details: higher = more signal; note: test concentration not given here
[10] = A549 lung cancer cell viability effects, profiling panel, resazurin fluorescence, 24 h, PK04 Diversity Set (AID 1171); details: higher = more signal, called active from +8 up or from −8 down; note: test concentration not given here
[11] = HepG2 liver cancer cell viability effects, profiling panel, resazurin fluorescence, 24 h, PK04 Diversity Set (AID 1172); details: higher = more signal; note: test concentration not given here
[12] = basal S. cerevisiae growth modulation, no modifier, primary screen, OD600, strain BY4716, 24 h, basal condition (AID 1173); details: OD600, 24 h, higher = more signal, called active from +8 up or from −8 down
[13] = MM1S myeloma cell viability, profiling panel, resazurin fluorescence, basal, 24 h, PK04 Diversity Set (AID 1174); details: higher = more signal, called active from +8 up or from −8 down;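 note: MM1S multiple myeloma cell line; test concentration not given here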
[14] = target: Dihydroorotate dehydrogenase (quinone), mitochondrial (Plasmodium falciparum (isolate 3D7)) (UniProt Q08210); assay: PfDHODH enzyme inhibitors, primary screen, biochemical, C-terminal His tag, absorbance 600 nm (AID 1175); details: DCIP absorbance 600 nm, higher = more signal, called active from +8 up or from −8 down;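 note: recombinant parasite enzyme with a five histidine tag at its C terminus; test concentration not given here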
[15] = P. aeruginosa biofilm formation inhibitors, primary screen, strain PAO1, LB-PBS medium, absorbance 600 nm (AID 1176); note: test concentration not given here; details: P. aeruginosa PAO1 growth/biofilm, A600, 12 h; higher = more signal
[16] = S. cerevisiae RM11-1a growth modifiers, primary screen, strain RM11-1a, OD600, basal, 24 h (AID 1177); details: OD600, 24 h, higher = more signal, called active from +8 up or from −8 down;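 note: cultures grown under basal conditions with no added stressor; test concentration not given here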
[17] = E. coli acrAB mutant growth effects, primary screen, E. coli filamentation inducers, strain DRC39, OD650, 24 h (AID 1178); details: higher = more signal, called active from +8 up or from −8 down;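 note: growth measured as culture turbidity by optical density at 650 nm; test concentration not given here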
[18] = E. coli acrAB mutant growth effects, primary screen, E. coli filamentation inducers, strain DRC39, OD650, 48 h (AID 1179);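 note: screen aims at cell division blockers that make cells filament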; details: E. coli DRC39 delta-acrAB growth, higher = more signal, called active from +8 up or from −8 down
[19] = RPMI8226 myeloma cell viability, profiling panel, resazurin fluorescence, basal, 24 h, PK04 Diversity Set (AID 1180); details: higher = more signal;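 note: RPMI8826 multiple myeloma cell line at 5000 cells per well; test concentration not given here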
[20] = target: E3 ubiquitin-protein ligase XIAP (Homo sapiens) (UniProt P98170); assay: XIAP binders, primary screen, biophysical, small-molecule microarray, fluorescence 635 nm (AID 1181); details: small-molecule microarray binding, higher = more signal;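 note: score merges 667 nm emission and signal to noise over triplicate slides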
Sequence of E3 ubiquitin-protein ligase XIAP (Homo sapiens) (P98170 whole entry, looked up): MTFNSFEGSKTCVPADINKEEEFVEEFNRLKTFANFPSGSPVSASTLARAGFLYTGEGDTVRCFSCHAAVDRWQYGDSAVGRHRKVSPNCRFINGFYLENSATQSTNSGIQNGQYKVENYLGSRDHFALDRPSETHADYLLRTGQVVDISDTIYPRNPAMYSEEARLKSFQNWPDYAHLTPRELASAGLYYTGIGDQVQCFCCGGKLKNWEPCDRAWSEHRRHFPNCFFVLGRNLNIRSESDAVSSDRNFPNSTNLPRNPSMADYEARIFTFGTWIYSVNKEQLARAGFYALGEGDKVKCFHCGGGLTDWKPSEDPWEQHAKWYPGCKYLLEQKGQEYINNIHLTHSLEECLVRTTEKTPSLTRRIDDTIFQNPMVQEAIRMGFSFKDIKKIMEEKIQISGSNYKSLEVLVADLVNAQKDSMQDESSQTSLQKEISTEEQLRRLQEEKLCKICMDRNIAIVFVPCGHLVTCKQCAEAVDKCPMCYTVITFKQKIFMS

Sequence of Dihydroorotate dehydrogenase (quinone), mitochondrial (Plasmodium falciparum (isolate 3D7)) (Q08210 whole entry, looked up): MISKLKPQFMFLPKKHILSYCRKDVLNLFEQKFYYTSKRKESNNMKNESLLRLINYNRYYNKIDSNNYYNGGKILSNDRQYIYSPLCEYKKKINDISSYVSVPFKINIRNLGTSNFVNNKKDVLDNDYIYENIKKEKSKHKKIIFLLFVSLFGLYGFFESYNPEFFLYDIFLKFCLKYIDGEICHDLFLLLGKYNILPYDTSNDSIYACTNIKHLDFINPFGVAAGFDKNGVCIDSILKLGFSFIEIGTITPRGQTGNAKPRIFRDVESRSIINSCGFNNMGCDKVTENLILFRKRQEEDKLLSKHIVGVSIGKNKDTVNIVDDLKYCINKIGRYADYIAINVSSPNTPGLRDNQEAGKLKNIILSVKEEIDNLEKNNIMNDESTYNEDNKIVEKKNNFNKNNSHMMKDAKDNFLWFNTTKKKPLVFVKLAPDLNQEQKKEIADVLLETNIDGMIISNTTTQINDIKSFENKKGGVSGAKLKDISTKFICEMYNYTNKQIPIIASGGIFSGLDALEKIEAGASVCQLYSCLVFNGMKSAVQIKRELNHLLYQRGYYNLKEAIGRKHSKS

SMILES | z-score [1] | z-score [2] | z-score [3] | z-score [4] | z-score [5] | z-score [6] | z-score [7] | z-score [8] | z-score [9] | z-score [10] | z-score [11] | z-score [12] | z-score [13] | composite z-score [14] | z-score [15] | z-score [16] | z-score [17] | z-score [18] | z-score [19] | composite z-score [20]
Cc1ccc(S[C@]2(C(=O)O)CC(=O)N(Cc3ccccc3C(F)(F)F)[C@@H]2c2ccc(CO)cc2)cc1 | 0.391 | -0.208 | 0.775 | -0.804 | 0.393 | 0.143 | 0.998 (inactive) | 0.171 | -0.446 | 0.142 (inactive) | 0.44 | -0.0891 (inactive) | 0.478 (inactive) | 0.52 (inactive) | 0.127 (inactive) | 0.383 (inactive) | 0.232 (inactive) | 1.14 (inactive) | -0.285 | -0.313
O=C1c2ccccc2[C@](Cc2ccccc2I)(C(=O)NC2CC2)[C@H](c2ccc(CO)cc2)N1Cc1ccccc1Cl | -0.138 | -0.103 | -0.0887 | -1.39 | -0.715 | 0.833 | -0.469 (inactive) | -0.332 | -0.664 | 0.623 (inactive) | 0.197 | 0.504 (inactive) | -0.405 (inactive) | 0.37 (inactive) | 0.925 (inactive) | 1.9 (inactive) | 0.258 (inactive) | -0.507 (inactive) | -0.506 | 0.0432
COCCOC(=O)N1C(=O)[C@@]2(c3cc(C#CC4(O)CCCCCC4)ccc31)[C@H](C(=O)N1CCc3cc(OC)c(OC)cc3C1)[C@H]1C(=O)O[C@H](c3ccccc3)[C@H](c3ccccc3)N1[C@@H]2c1ccccc1OCCO | 0.863 | 1.59 | 0.898 | -0.401 | -1.47 | 0.782 | 1.29 (inactive) | -0.477 | -0.952 | 0.993 (inactive) | 0.032 | 1.96 (inactive) | 0.162 (inactive) | 0.666 (inactive) | 1.01 (inactive) | 2.98 (inactive) | -0.0554 (inactive) | 0.585 (inactive) | 0.793 | 0.0297
COc1ccc(C#Cc2ccc3c(c2)[C@]2(C(=O)N3)[C@H](C(=O)O)[C@H]3C(=O)O[C@H](c4ccccc4)[C@H](c4ccccc4)N3[C@@H]2c2ccc(OCCO)cc2)cc1 | 0.614 | 0.971 | 1.27 | -2.45 | -4.03 | -4.14 | -4.58 (inactive) | -1.23 | -1.27 | 0.982 (inactive) | -0.182 | 0.773 (inactive) | 0.586 (inactive) | -15.6 (active) | 3.6 (inactive) | 2.51 (inactive) | 0.851 (inactive) | 0.377 (inactive) | 0.431 | 0.0811
COC(=O)[C@H]1N=C(c2ccc(OCCCO)cc2)O[C@H]1c1ccccc1CN=[N+]=[N-] | -0.348 | -0.409 | 0.0036 | -1.95 | -0.35 | -0.393 | 0.957 (inactive) | 0.344 | -0.823 | 2.65 (inactive) | 1.55 | -0.785 (inactive) | 0.236 (inactive) | 0.982 (inactive) | -0.043 (inactive) | 1.29 (inactive) | 0.535 (inactive) | -0.0456 (inactive) | 1.32 | 0.331
O=C(NCc1ccccc1)[C@]1(Cc2ccccc2)N=C(c2ccc(OCCCO)cc2)O[C@@H]1c1ccccc1 | -2.44 | 0.709 | -1.83 | -2.57 | -4.2 | 0.683 | 0.145 (inactive) | -1.21 | -1.24 | 0.0976 (inactive) | 0.455 | 1.41 (inactive) | -1.91 (inactive) | 1.8 (inactive) | 1.19 (inactive) | 3.75 (inactive) | 0.653 (inactive) | -0.642 (inactive) | -1.79 | 0.0871
COCCCNC(=O)[C@@]1(Cc2ccccc2)COC(c2ccc(OCCCO)cc2)=N1 | 0.654 | -0.598 | 1.02 | -0.35 | -1.04 | -1.11 | 0.154 (inactive) | -0.367 | -0.693 | 0.244 (inactive) | 0.515 | -0.0995 (inactive) | 0.141 (inactive) | 0.45 (inactive) | -0.499 (inactive) | -0.031 (inactive) | -0.13 (inactive) | 0.993 (inactive) | 1.22 | -0.098
COCCOC(=O)N1C(=O)[C@@]2(c3ccccc31)[C@H](c1ccc(OCCO)cc1)N1[C@H](c3ccccc3)[C@H](c3ccccc3)OC(=O)[C@H]1[C@@H]2C(=O)NC[C@H](O)c1ccccc1 | -0.332 | 0.754 | 0.349 | -0.991 | -2.39 | -0.32 | 0.988 (inactive) | 0.199 | -0.864 | -1.16 (inactive) | 0.37 | 1.96 (inactive) | -0.261 (inactive) | -1.93 (inactive) | 2.32 (inactive) | 2.94 (inactive) | 0.271 (inactive) | 0.193 (inactive) | -0.25 | -0.148
NC(=O)[C@H]1[C@@H]2C(=O)O[C@@H](c3ccccc3)[C@@H](c3ccccc3)N2[C@@H](c2ccc(O)cc2)[C@]12C(=O)Nc1ccc(C#CC3(O)CCCCCC3)cc12 | 0.205 | 1.54 | 0.961 | -1.13 | -4.08 | -1.39 | -0.575 (inactive) | -0.808 | -0.184 | 0.995 (inactive) | -0.518 | -0.475 (inactive) | 0.522 (inactive) | -0.885 (inactive) | 0.738 (inactive) | -0.323 (inactive) | 0.249 (inactive) | -0.815 (inactive) | 0.159 | -0.102
